Assay outcomes deposited in PubChem BioAssay by Milwaukee Institute for Drug Discovery.
Shown are actives, neighbours in structure and some others; about 6.8% of the full set was active somewhere.
Cy5 interf NS3h – Cy5 fluorescence quenchers or enhancers, artefact control for HCV NS3 helicase inhibitor project, biochemical, ChemBridge library, Cy5 readout; Cy5-dT15 DNA with NS3h, fluorescence interference; actives lie on both sides; signal over control mean, under 1 quenches; fluorescence interference ratio at 100 µM; actives 6% (n = 16,000); AID 720488, 2013;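 active means compound fluorescence over control fluorescence at most 0.8, a quencher, or at least a set upper limit, an enhancer; inactive means ratio between 0.8 and the set upper limit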
HCV NS3h FP – HCV NS3 helicase inhibitors, primary screen, biochemical, fluorescence polarization, ChemBridge library. Hepatitis C virus NS3 helicase. NS3h Cy5-dT15 DNA binding. inhibition, % at 100 µM. actives 1.6% (n = 16,000);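 active means inhibition above the average over every tested compound plus 3 SD, cut at about 40% in these data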
Active calls of the source: *.

SMILES | Cy5 interf NS3h | HCV NS3h FP
O=C(Nc1ccc(N2CCOCC2)cc1)c1ccc2c(c1)OCCO2 | 1.03 | -3.9
N/C(=N/OC(=O)COc1ccccc1)c1cccnc1 | 1.05 | 8.8
Cc1onc(-c2c(Cl)cccc2Cl)c1C(=O)NCc1ccncc1 | 1.1 | 7.8
O=C(O)c1ccc(C(=O)Nc2ccccc2Oc2ccccc2)c(C(=O)O)c1 | 1.07 | -1.9
O=[N+]([O-])c1ccc(N2CCN(S(=O)(=O)Cc3ccccc3)CC2)c(Cl)c1 | 0.743* | 17.7
CC(C)Cc1c(O)nc(SCCN2CCOCC2)[nH]c1=O | 1.1 | 1.9
Cc1ccc(O)c(NC(=O)c2cnn3c(C(F)(F)F)cc(-c4ccco4)nc23)c1 | 0.585* | 1.2
CCc1cc(C)cc(OCCn2cc(C=C3C(=O)NC(=S)NC3=O)c3ccccc32)c1 | 1.04 | -10.7
COC(=O)C(CCCC(C(=O)OC)C(=O)OC)C(=O)OC | 0.678* | 2.2
COc1ccccc1OCCOc1ccc(Cl)cc1/C=C1/SC(=S)N(C)C1=O | 1.1 | 12.9
COc1cc(/C=C2\NC(=S)NC2=O)c([N+](=O)[O-])cc1OC | 0.506* | -19.9
COc1ccc(CCNc2cc(N3CCN(C(=O)c4cc(Cl)c(OC)c(Cl)c4)CC3)ccc2[N+](=O)[O-])cc1OC | 1.06 | 3.6
CCOC(=O)c1[nH]c(=O)[nH]c1CSc1nc(O)c(CC)c(=O)[nH]1 | 1.03 | -4.9
CCOC(=O)C1=C(C)N=c2s/c(=C\c3cc(OC)ccc3OC)c(=O)n2C1c1ccc(F)cc1 (stereo not drawn) | 1.02 | 9.8
CC(=O)Nc1ccc(NS(=O)(=O)c2cc(C)ccc2C)cc1 | 1.04 | 1.0
O=C1NC(=O)N(c2cccc(F)c2)C(=O)/C1=C/c1ccc(O)c(Cl)c1 | 1.04 | 27.3
CCOc1ccc(C(=O)Nc2cc(Cl)cc(Cl)c2)cc1Br | 1.05 | 5.0
Cc1ccsc1/C=C1\SC(=S)N(C(C)C)C1=O | 0.987 | 4.8
N/C(Cc1ccc([N+](=O)[O-])cc1)=N/OC(=O)c1ccccc1Br | 1.06 | 10.0
O=C1NC(=S)N/C1=C\c1ccc(Oc2ccc([N+](=O)[O-])cn2)cc1 | 0.982 | -0.7
CC(=O)Nc1ccc(C(=O)N2CC(C)CC(C)C2)cc1 (stereo not drawn) | 0.687* | 4.0
COc1ccc(C2C(=C(O)c3ccc(Cl)cc3)C(=O)C(=O)N2CCCC(=O)O)cc1 (stereo not drawn) | 0.149* | -43.6
Cc1ccccc1NCn1c(=S)oc2ccccc21 | 0.65* | 13.3
CC(=O)c1ccc(N2CCN(S(=O)(=O)c3ccccc3)CC2)c(F)c1 | 0.785* | 8.7
COc1ccccc1NC(=O)CN(c1ccc(C)cc1)S(=O)(=O)c1ccc(SC)cc1 | 0.694* | 19.5
SMILES | Cy5 interf NS3h | HCV NS3h FP
COc1cc(/C=C2/C(=O)N(c3ccccc3)N=C2C)cc([N+](=O)[O-])c1O | 0.935 | 4.2
CCOc1ccccc1/C=C(/NC(=O)c1ccccc1)C(=O)N(CC)CC | 1.05 | 1.0
CCOC(=O)CNC(=O)c1cc(OCC)c(OCC)c(OCC)c1 | 1.04 | 3.5
O=[N+]([O-])c1ccc(N2CCN(CCO)CC2)cc1NCCc1ccccc1 | 0.964 | 7.9
O=C1C(Cl)=CC(=NS(=O)(=O)c2ccccc2)C=C1Br | 0.66* | 31.9
CC(=O)c1ccc(NC(=S)NC(NC(=O)c2ccc(C)cc2)C(Cl)(Cl)Cl)cc1 (stereo not drawn) | 0.987 | -8.2
CCOC(=O)Cc1nnc(Nc2ccc(C)cc2)c2ccccc12 | 1.06 | 12.9
Cn1c(/C=C/c2ccco2)nc2ccccc21 | 0.97 | 3.8
Cc1ccc(C(=O)Nc2nc(-c3ccccc3)cs2)cc1[N+](=O)[O-] | 0.997 | 10.2
COc1ccc(/C=C2/C(C)=C(C#N)c3nc(N)c(C#N)c(C)c32)cc1Br | 0.96 | 14.2
O=C(NC(=S)Nc1ccc(Cc2ccncc2)cc1)c1ccccc1 | 0.934 | 35.5
CC(C)C(=O)Nc1ccc(Br)cc1C(=O)O | 0.971 | -1.6
CCCOc1c(Br)cc(C2C3=C(CC(C)(C)CC3=O)OC3=C2C(=O)CC(C)(C)C3)cc1OC | 0.972 | 16.9
COC(=O)c1ccc(OCc2cc(C(=O)OC)oc2C)cc1 | 1.01 | 7.8
COc1ccc(C2NC(c3ccc(OC)cc3)C(c3ccccc3)C(=O)C2c2ccccc2)cc1 (stereo not drawn) | 0.716* | 18.0
CC(C)(C)c1ccc(-c2nc3cc(NC(=S)NC(=O)c4ccco4)ccc3o2)cc1 | 1.04 | 0.4
O=C(CN(c1cccc(Cl)c1)S(=O)(=O)c1ccccc1)Nc1ccc2ccccc2c1 | 0.881 | 14.3
CS(=O)(=O)N1CCN(Cc2ccccc2Br)CC1 | 0.67* | -2.5
CC1=C(C(=O)OCC2CCCO2)C(c2c(F)cccc2Cl)C2=C(CC(C)(C)CC2=O)N1 (stereo not drawn) | 0.871 | 8.5
O=C(O)CCC(=O)Nc1ccc2nn(-c3ccccc3)nc2c1 | 1.01 | 3.0
CCOc1ccc(C(=O)Nc2ccc3nn(-c4ccccc4)nc3c2)cc1Cl | 1.09 | -34.7
COc1cccc(C=C2C(=O)c3ccccc3C2=O)c1 | 1.01 | 23.7
O=C(CCN1C(=O)/C(=C/c2ccc(Cl)cc2)SC1=S)Nc1nccs1 | 1.03 | 12.9
Cc1cc([N+](=O)[O-])ccc1-c1cc2ccccc2oc1=O | 0.69* | 17.7
COc1ccc(/C=C/C(=O)Nc2ccccc2Cl)cc1Br | 1.01 | 18.8
SMILES | Cy5 interf NS3h | HCV NS3h FP
CC1=NN(C(=O)c2ccc([N+](=O)[O-])cc2)C(O)(c2ccc(Cl)cc2)C1 (stereo not drawn) | 0.98 | 18.2
Cc1cccc(NCCC(=O)c2cccs2)c1C | 0.781* | 7.4
CC(=O)Nc1cccc(NS(=O)(=O)c2ccccc2)c1 | 1.01 | -1.6
Cc1cc(OCC(=O)Nc2ccc(F)c([N+](=O)[O-])c2)ccc1Cl | 1.2* | -0.3
C=CCC1(O)C(C)C(c2cc(OC)ccc2OC)NC(c2cc(OC)ccc2OC)C1C (stereo not drawn) | 1.09 | 0.3
C=CCOC(=O)C1=C(C)NC(C)=C(C(=O)OCC=C)C1c1ccco1 | 0.727* | 28.7
O=C(CN(c1cccc([N+](=O)[O-])c1)S(=O)(=O)c1ccccc1)Nc1ccccc1Cl | 1.06 | 2.6
O=[N+]([O-])c1ccc(Cl)cc1NCCc1ccccc1 | 0.788* | 17.7
CN(C)c1ccc(NS(=O)(=O)c2ccc(F)cc2)cc1 | 0.967 | 7.4
COc1ccccc1NC(=O)C1=C(C)NC(=S)NC1c1ccc(C)cc1 (stereo not drawn) | 1.01 | 13.6
O=C(CCN1C(=O)/C(=C/c2cccs2)SC1=S)Nc1nc2ccccc2s1 | 0.705* | 14.2
CCOc1ccc(/C=C2\C(=O)NC(=O)N(c3cccc(Br)c3)C2=O)cc1Cl | 1.22* | 12.9
COc1ccccc1OCCNc1cc(Cl)ccc1[N+](=O)[O-] | 0.995 | 2.8
CCc1ccc(S(=O)(=O)Nc2cc3c(C(=O)O)c(C)oc3c3ccccc23)cc1 | 0.72* | -17.9
O=S(=O)(c1ccc(Cl)cc1)c1ccc(Oc2ccc(Cl)cc2)cc1 | 1.14 | -3.9
O=C1S/C(=C\c2ccc(-c3ccccc3[N+](=O)[O-])o2)C(=O)N1c1cccc(Cl)c1 | 1.04 | 12.7
COc1cc(C=C2C(=O)N(C)C(=O)N(C)C2=O)cc(Br)c1OCc1ccccc1 | 0.975 | 32.4
O=C(c1cnn2c1NC(c1ccco1)CC2C(F)(F)F)N1CCN(Cc2ccccc2)CC1 (stereo not drawn) | 0.7* | 5.0
Cc1ccc(-n2nc(C)c(-c3cccc([N+](=O)[O-])c3)c2C)cc1C | 0.897 | 4.2
Cc1cc([N+](=O)[O-])ccc1-c1ccc(CO)o1 | 0.922 | 1.4
COc1ccc(C2CC(C(F)(F)F)n3nc(C(=O)Nc4cccc(O)c4)c(Cl)c3N2)cc1OC (stereo not drawn) | 1.13 | -11.4
O=[N+]([O-])c1cccc2c1=C1C(Cl)=CC=C1C=2 | 0.537* | 1.2
COC(=O)c1c(C)oc2ccc(OCc3ccc([N+](=O)[O-])cc3)cc12 | 1.02 | -4.3
